# Bioassay records deposited in PubChem BioAssay by National Center for Advancing Translational Sciences (NCATS).
# Shown are actives, neighbours in structure and some others; about 13% of the full set was active somewhere.
# Pf growth 96h: P. falciparum growth inhibition at 96 hour, primary screen for plastid delayed-death inhibitors | 320,000 compounds, 6.9% hits | P. falciparum luciferase reporter growth, 96 h | Potency, µM (doses to about 28.7 µM), usual class: inhibitors
#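 P. falciparum expressing integrated firefly luciferase grown in erythrocytes (2% hematocrit, 0.05% parasitemia final) with compounds for 96 hours at 37 C, 5% CO2. Growth inhibition read as loss of luminescence after adding luciferase detection reagent.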
# HCV inhibitor: HCV inhibition | Huh7.5.1 HCVcc-Cre infection, luciferase reporter, 44 h | Potency, µM (doses to about 41.8 µM), usual class: inhibitors | 340,000 compounds, 3.4% hits
#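 Whole-lifecycle infectious HCVcc-Cre system; cells 1,000/well, compound then virus (~0.5 moi) added 4 h after plating, 44 h culture. Luciferase read 15 sec following 15 min substrate incubation, room temp.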
# HCMV antiviral: human cytomegalovirus inhibition | activity change, negative = inhibition, % at 57.5 µM | 410,000 compounds, 4.5% hits | AID 1259415 | HFF cells, HCMV-luciferase reporter, 72 h; stronger effect = lower value; in the data active = activity change below about -60%; inconclusive = no clear call, values can overlap the other calls; inactive = above about -39%
#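 Human foreskin fibroblasts infected with luciferase-reporter HCMV at MOI 1 PFU/cell, compounds at two doses. Luciferase measured 72 h post infection; normalized to buffer-only basal and Salinomycin (10uM) controls.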
# Pf growth 48h: P. falciparum growth inhibition at 48 hours (one generation). P. falciparum luciferase growth in erythrocytes, 48 h. Potency, µM (highest dose often 28.7 µM), usual class: inhibitors. 310,000 compounds, 5.9% hits
#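 First compound was added to culture medium, then infected red cells at 0.1% parasitemia and 2% hematocrit (final). After incubation at 37 C under 5% CO2, luciferase detection reagent was dispensed and light output recorded.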
# A number is an active result; 0 = inactive; ? = inconclusive; - = not tested or not shown; + = active, no number; [ ] = dose if it differs, or a comment. Unless noted, calls follow the shape of the dose curve; as a rule, active = well fitted inhibition curve with a large enough effect; inconclusive = small, poorly fitted or top-dose-only effect, or another doubt; inactive = no such curve, though single readings can be large or run the other way.
SMILES,Pf growth 96h,HCV inhibitor,HCMV antiviral,Pf growth 48h
CCc1ccccc1Nc1nn2c(=O)c3ccc(C(=O)NC4CCC(C)CC4)cc3nc2s1 (centres undefined),-,-,0,-
CC(=O)c1ccc(N2CCN(C(=O)c3ccccc3SCC(=O)NCc3ccco3)CC2)c(F)c1,-,13µM,0,-
COc1ccccc1N1CCN(c2nc(-c3ccc(C)cc3)nc3ccccc23)CC1,-,-,0,-
CCc1nn(CC(=O)N2CCN(c3cccc(C)c3)C(C)C2)c(=O)c2cc3sccc3n12 (centres undefined),-,-,0,-
CC(C)c1ccc(S(=O)(=O)c2nnn3c2nc(NC2CCCC2)c2sccc23)cc1,-,-,0,-
CCN(CC)C(=O)c1cc(C(C)(C)C)c(O)c(C(C)(C)C)c1,10µM,?,0,?
CCOc1cccc(/C=N/NC(=O)c2ccc3c(c2)OCCO3)c1O,?,?,+,?
CCCc1cc(=O)oc2cc(OCC(=O)N3CCN(Cc4ccc5c(c4)OCO5)CC3)ccc12,12µM,?,0,?
COc1cccc(CNc2ccc(F)c([N+](=O)[O-])c2)c1O,0,0,?,0
O=C(/C=C/c1ccccc1)Nc1nc2n(n1)C(c1ccc(F)cc1)C=C(c1ccccc1)N2 (centres undefined),-,-,0,-
CCOc1ccccc1Nc1nnc(SCC(=O)Nc2cccc(S(=O)(=O)NC3=NCCCCC3)c2)s1,9.3µM,?,0,?
CCOC(=O)c1c(C)[nH]c(C)c1C(=O)CSc1nnnn1-c1ccccc1,12µM,?,0,-
CCOC(=O)C1=C(CC)NC2=C(C(=O)CCC2)C1c1ccc(OC)c(OC)c1 (centres undefined),-,0,0,7.38µM
Cc1ccc(S(=O)(=O)CCC(=O)Nc2ccccc2Cl)cc1,0,0,0,0
O=C(CSc1nnc(NC2CCCCC2)s1)Nc1ccc2c(c1)C(=O)c1ccccc1C2=O,0,10µM,0,0
CC(C(=O)N(C)C1CCS(=O)(=O)C1)N1C(=O)/C(=C/c2ccco2)SC1=S (centres undefined),?,0,-93,0
CCOC(=O)C1CCCN(C(=O)c2ccc(C(F)(F)F)nc2C)CC1 (centres undefined),-,-,0,-
O=C(COc1ccc2ccccc2c1Br)Nc1ccncc1,0,?,-60,0
COc1ccc2cc(CN(Cc3cccnc3)S(=O)(=O)c3ccccc3)c(=O)[nH]c2c1,-,0,0,10µM
Cc1ccc(CCNC(=O)c2cc(C)nc3c2c(C)nn3-c2ccc(C)cc2)cc1,-,-,0,-
Cc1ccc2c(c1)nnn2C1CCN(C(=O)C23CC4CC(CC(C4)C2)C3)CC1,13.1µM,0,0,?
N#CC1=C2SCCN2C(=O)C(C#N)C12CCCCC2 (centres undefined),2.1µM,0,0,0
Cc1ccc(S(=O)(=O)NCCc2nnc3ccc(SCC(=O)Nc4ccc(F)cc4F)nn23)cc1,-,-,0,-
CC(C)(C)NC(=O)c1cc(C(C)(C)C)c(O)c(C(C)(C)C)c1,9.3µM,0,0,?
Oc1ccc(NC(=S)N=Nc2c(O)[nH]c3ccccc23)cc1,0,?,0,0
SMILES,Pf growth 96h,HCV inhibitor,HCMV antiviral,Pf growth 48h
COc1ccccc1NC(=S)NNC(=O)c1ccc(O)cc1,0.37µM,0,0,-
O=C(C=Cc1ccccc1)NCCNC(=O)C=Cc1ccccc1,-,0,-68.9,-
COc1ccc(S(=O)(=O)N(CCc2ccccc2)CC(=O)Nc2cc(C)cc(C)c2)cc1OC,-,-,0,-
Cc1ccc(S(=O)(=O)n2nccc2-c2c(-c3ccc(Cl)cc3)noc2C)cc1,0.37µM,14µM,-96,0.66µM
c1ccc(-c2nc3ccccc3n2C(c2ccccc2)c2nc3ccccc3[nH]2)cc1 (centres undefined),-,-,0,-
CC(C)n1cnc2cc(NCc3ccccn3)ccc21,-,0,0,0
O=c1cccc2n1CC1CC2CN(S(=O)(=O)c2cc(Cl)ccc2Cl)C1 (centres undefined),0,-,0,?
Cn1nnnc1SCCNCc1ccccc1OCc1ccccc1Cl,0[5.75 µM],?,?,0
CCOc1ccc(NC(=O)CCNc2c(N3CCCC3)c(=O)c2=O)cc1,0,0,-61,0
COc1cccc(NC(=O)CSc2nc(-c3ccccc3)nc3c2Cc2cc(Cl)ccc2O3)c1,-,-,0,-
COc1ccc(S(=O)(=O)N(Cc2ccccc2)Cc2nc3ccccc3c(=O)[nH]2)cc1,0,?,-100,?
CCc1c(C)[nH]c2ccc(C)cc2c1=O,0,0,0,1.7µM
CC1(C)CCCC(C)(C)N1CC(O)COCCOc1ccc(Br)cc1 (centres undefined),?,?,?,5.86µM
CCC1C=CC=CC[C@H](C)[C@@H](O)[C@](C)(O)C(=O)[C@@H](C)[C@H](O)[C@@H](C)C(=O)[C@H](C)[C@@H](O)[C@H](C)C=CC(=O)OC2[C@@H](C)C(CC1)OC1(CC[C@@H](C)C(C[C@H](C)O)O1)[C@@H]2C (some centres undefined),0.117µM,0.891µM,-,0.131µM
O=C(CSc1nc(-c2ccc(F)cc2)cc(C(F)(F)F)n1)NCc1ccccc1,-,-,0,-
Nc1ccccc1-c1nnn(CC(=O)Nc2ccc3c(c2)OCCO3)n1,0,0,0,0
CCN(c1ccccc1)S(=O)(=O)c1ccc(Oc2ccc(C(C)=O)cc2OC)nc1,?,13µM,0,?
C[C@H]1CN([C@@H](C)CO)C(=O)CCCn2cc(nn2)CO[C@@H]1CN(C)C(=O)NC1CCCCC1,-,-,0,-
NC(=O)C1CCN(CC(=O)Nc2cccc(C(=O)Nc3cccc(C(F)(F)F)c3)c2)CC1,?,0,0,1.2µM
COc1ccc(C(C)(O)c2nc(-c3ccc(F)cc3OC)cs2)cc1 (centres undefined),-,-,0,-
Cc1ccc(C)c(CN2C(=O)C(O)(c3c[nH]c4ccccc34)c3ccccc32)c1 (centres undefined),-,-,0,-
COc1ccccc1NC(=O)N(Cc1ccc2c(c1)OCO2)Cc1nc2ccccc2c(=O)[nH]1,?,0,0,?
COc1ccc(C)cc1NC(=O)C1CCN(S(=O)(=O)Cc2ccccc2)CC1,-,-,0,-
CCC(C)C(NC(=O)c1ccccc1NC(=O)c1ccco1)C(=O)NC1CCCCC1 (centres undefined),0,0,0,9.3µM
C[N+]1(C)[C@@H]2CC[C@H]1CC(OC(=O)C(c1ccccc1)c1ccccc1)C2 (some centres undefined),3.3µM,0,0,2.3µM
SMILES,Pf growth 96h,HCV inhibitor,HCMV antiviral,Pf growth 48h
O=C(NC(=S)Nc1ccccc1N1CCCC1)c1cccs1,?,?,0,?
CC(=O)NCCN=Cc1sc2ccccc2c1O,3.7µM,0,0,0
CCOc1ccc(CCNC(=O)c2nn(-c3ccc(OC)cc3)c(=O)c3c2c2ccccc2n3C)cc1OCC,-,-,0,-
Oc1ccc(NC(=S)N=Nc2c(O)[nH]c3ccc(Br)cc23)cc1,0,0,-91,?
CCOC(=O)N1CCC(NC(=O)Cc2ccccc2)CC1,0,0,0,0
CSc1ccc(NC(=O)CSc2nc3[nH]c(=O)cc(O)c3s2)cc1,0,0,0,0
COc1ccccc1CN(Cc1nc2ccccc2c(=O)[nH]1)S(=O)(=O)c1ccc2ccccc2c1,0,35µM,0,5.9µM
Cc1ccccc1CNC(=O)CCCn1c(=O)c2cccn2c2cccnc21,-,-,0,-
